This is a sample that favours compounds with a hit; in the whole collection about 1.2% have one here.
cytoskel mod: cytoskeleton assembly modification; 91,000 tested, 0.18% active; HUVEC TNFa F-actin phalloidin imaging, high content; AID 836; inhibition, % at 2 µM;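 active = inhibition above the batch mean plus 3 SD and confirmed as a hit by visual image inspection, cut at about 30% in these data, passing the limit was not always enough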
HUVEC tox TNFa: toxic to HUVEC cells under TNF alpha stimulation. cell count reduction, % at 2 µM. 93,000 tested, 0.17% active. HUVEC TNFalpha-stimulated, Hoechst cell count, imaging;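 active = cell count reduction exceeding the screen mean by over 5 SD, scaled to untreated wells per plate, cut at about 78% in these data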;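 also: cells counted after 24 h of TNF alpha exposure following the 1 h pretreatment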
E-sel TNF inh: blocks E-selectin expression induced by TNF alpha. HUVEC TNFa-induced E-selectin immunofluorescence, high content. inhibition, % at 2 µM. 120,000 tested, 0.71% active;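 active = inhibition above the batch mean plus 3 SD, and confirmed as a hit on visual image review, cut at about 43% in these data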
VCAM1 TNFa inh: reduces TNF alpha induced VCAM1 expression in HUVEC; HUVEC TNFa-induced VCAM-1 immunofluorescence, high-content imaging; inhibition, % at 2 µM; 95,000 tested, 0.48% active; AID 802;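 active = inhibition above the batch mean plus 3 SD, with images confirmed as a hit by eye, cut at about 37% in these data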
A number is an active result.

How did CCOC(=O)N1CCC(N2CCN(S(=O)(=O)c3ccc(NC(C)=O)cc3)CC2)CC1 do in these assays?
cytoskel mod: inactive; HUVEC tox TNFa: inactive; E-sel TNF inh: 100; VCAM1 TNFa inh: inactive

Results for CN(C)S(=O)(=O)c1cc(NC(=O)CSc2nn(-c3ccc(Cl)cc3)c(=S)s2)ccc1Cl ?
E-sel TNF inh: 72

What do the screens show for `FC(F)(F)c1cc(-c2ccc3c(c2)OCO3)nc(NCc2ccco2)n1`?
cytoskel mod: inactive; HUVEC tox TNFa: 78; E-sel TNF inh: inactive; VCAM1 TNFa inh: 78

How did CCCCCc1ccc(-c2ccc(=O)[nH]n2)cc1 do in these assays?
cytoskel mod: inactive; HUVEC tox TNFa: inactive; E-sel TNF inh: inactive; VCAM1 TNFa inh: 79

What do the screens show for `CCC1CSC(Nc2ccc(C(=O)/C=C/c3cccc(C)c3)cc2)=N1` (stereo unspecified)?
E-sel TNF inh: inactive

Results for CCOC(=O)Cc1c(C)nc2c(-c3ccccc3)c[nH]n2c1=O ?
E-sel TNF inh: 96

How did COc1ccc(NC(=O)Cn2nnc(-c3ccccc3NC(=O)c3cccs3)n2)cc1 do in these assays?
cytoskel mod: inactive; HUVEC tox TNFa: inactive; E-sel TNF inh: inactive; VCAM1 TNFa inh: inactive

How did COc1cc2c3nnc(-c4ccc(F)cc4)c-3cn(Cc3ccccc3)c2cc1OC do in these assays?
cytoskel mod: 33; HUVEC tox TNFa: inactive; E-sel TNF inh: inactive; VCAM1 TNFa inh: inactive

How did O=C(NCc1cccs1)C(=O)c1cn(CC(=O)N2CCCC2)c2ccccc12 do in these assays?
E-sel TNF inh: inactive

How did COc1ccc(S(=O)(=O)Nc2ccc(C)cc2)cc1N(C)S(=O)(=O)c1ccc(Cl)cc1 do in these assays?
cytoskel mod: inactive; HUVEC tox TNFa: inactive; E-sel TNF inh: 100; VCAM1 TNFa inh: inactive

What do the screens show for `CCN1CCCC1CNC1=NCCCCC1` (stereo unspecified)?
cytoskel mod: inactive; HUVEC tox TNFa: inactive; E-sel TNF inh: 71; VCAM1 TNFa inh: inactive

Results for CCN1CCCC1CNC(=O)C(=O)NC1CC1 (stereo unspecified) ?
E-sel TNF inh: inactive

How did O=C(NCC1CCCO1)C1CCCN1C(=O)Nc1ccc(Cl)c(Cl)c1 (stereo unspecified) do in these assays?
E-sel TNF inh: inactive

Results for Nc1c(C(=O)NC2CCCC2)c2nc3ccccc3nc2n1/N=C/c1ccco1 ?
cytoskel mod: inactive; HUVEC tox TNFa: inactive; E-sel TNF inh: inactive; VCAM1 TNFa inh: inactive

Results for Cc1ccc(/C([O-])=C(/C(=S)NCc2ccccc2)[n+]2cccc(CO)c2)cc1[N+](=O)[O-] ?
E-sel TNF inh: 73

What do the screens show for `COc1ccc(-c2cc(C(F)(F)F)nc(NCc3ccco3)n2)cc1OC`?
cytoskel mod: inactive; HUVEC tox TNFa: inactive; VCAM1 TNFa inh: inactive

Results for CCOc1ccc(/C=C/[N+](=O)[O-])c2ccccc12 ?
cytoskel mod: inactive; HUVEC tox TNFa: inactive; E-sel TNF inh: inactive; VCAM1 TNFa inh: inactive

How did Cc1c(NC(=O)CSc2ccccc2Cl)c(=O)n(-c2ccccc2)n1C do in these assays?
E-sel TNF inh: inactive

How did CCN1C(=O)c2cccc3c(S(=O)(=O)Nc4c(C)n(C)n(-c5ccccc5)c4=O)ccc1c23 do in these assays?
cytoskel mod: inactive; HUVEC tox TNFa: inactive; E-sel TNF inh: inactive; VCAM1 TNFa inh: inactive

How did COC(=O)c1cc2sc(Cl)cc2n1CC(=O)Nc1cccc(SC)c1 do in these assays?
cytoskel mod: inactive; HUVEC tox TNFa: inactive; E-sel TNF inh: 65; VCAM1 TNFa inh: inactive

Results for CCN(CC)S(=O)(=O)c1ccc(NC(=O)CSc2nnc(-c3ccc(F)cc3)o2)cc1 ?
cytoskel mod: inactive; HUVEC tox TNFa: inactive; E-sel TNF inh: 61; VCAM1 TNFa inh: inactive

Results for O=c1cc(C(Cl)(Cl)Cl)oc2c1ccc1ccccc12 ?
cytoskel mod: inactive; HUVEC tox TNFa: inactive; E-sel TNF inh: inactive; VCAM1 TNFa inh: 80

Results for O=C(NCCN1CCOCC1)c1c[nH]c2ccc(S(=O)(=O)N3CCOCC3)cc2c1=O ?
E-sel TNF inh: inactive

What do the screens show for `CCn1c(CN2CCN(c3ccc(Cl)cc3)CC2)nc2ccccc21`?
cytoskel mod: inactive; HUVEC tox TNFa: inactive; E-sel TNF inh: inactive; VCAM1 TNFa inh: 58

What do the screens show for `NC(=O)c1c(NC(=O)C2c3ccccc3Oc3ccccc32)sc2c1CCCCC2`?
E-sel TNF inh: inactive

Results for COC(=O)c1ccc2c(=O)n(CCCCCC(=O)NCCNC(C)=O)c(=O)[nH]c2c1 ?
E-sel TNF inh: inactive

What do the screens show for `Cc1ccc(/C=C2\SC(N)=NC2=O)s1`?
E-sel TNF inh: 95

What do the screens show for `N#C/C(=C\c1cc(Cl)cc(Cl)c1O)C(=O)NC1CCCCC1`?
cytoskel mod: inactive; HUVEC tox TNFa: inactive; E-sel TNF inh: 100; VCAM1 TNFa inh: inactive

What do the screens show for `CC12CCCCC1N(O)C(=O)C(=O)N2O` (stereo unspecified)?
E-sel TNF inh: inactive

Results for O=C(/C=C/c1ccc(F)cc1)NC(=S)Nc1ccccc1C(=O)NC1CCCCC1 ?
HUVEC tox TNFa: inactive; E-sel TNF inh: 54; VCAM1 TNFa inh: inactive

Screens as filed in PubChem BioAssay.
